The nature of assay [1]: small molecules captured by biotinylated probe aFSTL3 – biochemical, small-molecule microarray, fluorescence 635/667, stem cell growth factor project, primary screen (AID 1064).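 Also: measures binding of the biotinylated anti-FSTL3 antibody to printed compounds.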 Conditions: higher = more signal.
The nature of assay [2]: binders from COS7 lysate, DM2A8 probe, primary screen, torsin A project, cell lysate, small-molecule microarray, fluorescence 635/667 (AID 1065). To be noted: higher = more signal, COS7 lysate expressing mutant human TOR1A.
Assay [3] in a line: small molecules captured by biotinylated probe aFGF2 – biochemical, small-molecule microarray, fluorescence 635/667, stem cell growth factor project, primary screen (AID 1067).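 Also: measures binding of biotinylated aFGF2 protein to printed compounds on slides; z-score merges feature fluorescence and signal-to-noise across triplicate slides.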 To be noted: higher = more signal.
Assay [4] is described as follows: small molecules captured by biotinylated probe aFGF10 – biochemical, small-molecule microarray, fluorescence 635/667, stem cell growth factor project, primary screen (AID 1071).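 Also: score merges 667 nm spot intensity and signal to noise from triplicate slides.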 Conditions: higher = more signal.
Assay [5] concerns the target Neurogenic locus notch homolog protein 2 (Homo sapiens) (UniProt Q04721). Put plainly: small molecules binding Notch2 protein – biochemical, small-molecule microarray, 635 nm fluorescence, stem cell growth factors, primary screen (AID 1073). To be noted: higher = more signal.
In assay [6] the target is Pro-neuregulin-1, membrane-bound isoform (Homo sapiens) (UniProt Q02297). In words: small molecules binding neuregulin-1 protein – biochemical, small-molecule microarray, fluorescence 635/667, psychiatric disease protein project, primary screen (AID 1075).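 Also: score combines 667 nm spot fluorescence with signal to noise.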 Conditions: NRG1 binding, 635 nm fluorescence, higher = more signal.
Pro-neuregulin-1, membrane-bound isoform (Homo sapiens), sequence (Q02297 whole entry, looked up, the tested form may be a part, canonical isoform): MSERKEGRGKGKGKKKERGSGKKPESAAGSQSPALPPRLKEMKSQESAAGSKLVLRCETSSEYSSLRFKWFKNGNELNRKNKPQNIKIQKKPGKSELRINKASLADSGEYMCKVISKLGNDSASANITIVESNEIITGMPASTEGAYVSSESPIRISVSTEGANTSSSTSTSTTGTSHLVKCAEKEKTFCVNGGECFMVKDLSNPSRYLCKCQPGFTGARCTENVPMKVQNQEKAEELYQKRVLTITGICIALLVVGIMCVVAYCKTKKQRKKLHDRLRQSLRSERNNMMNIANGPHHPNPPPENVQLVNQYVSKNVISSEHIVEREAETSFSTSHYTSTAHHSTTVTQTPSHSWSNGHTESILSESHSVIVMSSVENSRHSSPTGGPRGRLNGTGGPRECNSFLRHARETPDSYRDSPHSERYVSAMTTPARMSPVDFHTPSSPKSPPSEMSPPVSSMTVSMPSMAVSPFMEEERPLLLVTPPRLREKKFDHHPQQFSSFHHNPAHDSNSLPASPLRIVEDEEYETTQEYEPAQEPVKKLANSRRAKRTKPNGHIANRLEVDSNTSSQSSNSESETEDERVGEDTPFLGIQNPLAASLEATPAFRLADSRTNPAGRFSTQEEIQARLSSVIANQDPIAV
Assay [7] deals with Neuregulin-1 EGF-like domain. In words: small molecules binding NRG1 EGF domain – biochemical, small-molecule microarray, 635 nm fluorescence, primary screen (AID 1081).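 Also: binding of the protein to compounds printed on small-molecule microarray slides.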 Conditions: higher = more signal.
Assay [8] is described as follows: FRG1 expression reporter modulators in myotubes – cell-based, C2C12 myotubes, firefly/Renilla luciferase, luminescence, FRG1 inhibition for FSHD, primary screen (AID 1084). Conditions: FRG1 promoter luciferase, higher = more signal, called active from +8 up or from −8 down.
The nature of assay [9]: small molecules captured by biotinylated probe aFST – biochemical, small-molecule microarray, fluorescence 635/667, stem cell growth factor project, primary screen (AID 1086).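 Also: score merges 667 nm fluorescence with signal-to-noise of each printed compound spot.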 Conditions: higher = more signal.
The nature of assay [10]: binders of probe aHhip on microarray, primary screen, stem cell growth factor project, biochemical, small-molecule microarray, fluorescence 635/667 (AID 1087).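 Also: score merges spot fluorescence at 667nm with spot signal to noise ratio.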 Conditions: higher = more signal.
For assay [11], the system named is PRMT1 (protein arginine N-methyltransferase 1). In words: small molecules binding arginine methyltransferase PRMT1 – biochemical, small-molecule microarray, 635 nm fluorescence, primary screen (AID 1088).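 Also: binding of Prmt1 protein to compounds spotted on small-molecule microarray slides.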 To be noted: higher = more signal.
The nature of assay [12]: growth effects on S. cerevisiae YJM789 – YJM789 clinical isolate, OD600, 24 h, basal, primary screen (AID 1089).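 Also: growth of clinical yeast isolate S. cerevisiae YJM 789 seeded 1000 cells per well; test concentration not given here.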 Conditions: higher = more signal, called active from +8 up or from −8 down.
Assay [13] is described as follows: S. pombe growth modifiers, basal conditions – strain 972, OD600, 24 h, no modulator, primary screen (AID 1090).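 Also: basal condition with compound alone and no growth modifier present; test concentration not given here.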 Conditions: S. pombe 972 growth, higher = more signal, called active from +8 up or from −8 down.
Assay [14] can be described thus: budding yeast growth modifiers under rapamycin – strain BY4716, OD600, 96 h, primary screen (AID 1091). Also: test concentration not given here. Conditions: S. cerevisiae BY4716 + rapamycin, higher = more signal, called active from +8 up or from −8 down.
The target of assay [15] is Torsin-1A-interacting protein 2 (Homo sapiens) (UniProt Q8NFQ8). In words: small molecules binding lysate-expressed LULL1 – cell lysate, human LULL1 lysate, 635/667 nm fluorescence, primary screen (AID 1092).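 Also: probe is lysate of COS7 cells overexpressing human LULL1; score merges per-feature 667 nm fluorescence with signal-to-noise.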 Conditions: small-molecule microarray, hLULL1 lysate binding, 635 nm fluorescence; higher = more signal.
Torsin-1A-interacting protein 2 (Homo sapiens), sequence (Q8NFQ8 whole entry, looked up): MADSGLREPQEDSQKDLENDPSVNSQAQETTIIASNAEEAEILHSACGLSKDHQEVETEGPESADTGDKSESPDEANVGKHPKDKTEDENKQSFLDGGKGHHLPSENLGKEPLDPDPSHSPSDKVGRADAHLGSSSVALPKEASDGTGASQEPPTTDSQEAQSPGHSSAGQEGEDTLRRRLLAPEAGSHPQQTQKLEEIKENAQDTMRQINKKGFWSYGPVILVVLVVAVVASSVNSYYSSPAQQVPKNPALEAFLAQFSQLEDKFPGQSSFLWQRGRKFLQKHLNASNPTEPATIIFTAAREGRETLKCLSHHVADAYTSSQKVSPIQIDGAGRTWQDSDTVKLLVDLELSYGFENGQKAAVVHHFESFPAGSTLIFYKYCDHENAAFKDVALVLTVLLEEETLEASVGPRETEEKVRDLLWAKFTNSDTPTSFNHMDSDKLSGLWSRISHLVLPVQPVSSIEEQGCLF
Assay [16] in a line: optical density change of DRC41 E. coli – strain DRC41, OD650, 24 h, E. coli filamentation project, primary screen (AID 1093).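 Also: MC1000 strain lacking acrAB efflux and sulA so SOS filamentation is blocked; test concentration not given here.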 To be noted: E. coli DRC41 growth, higher = more signal, called active from +8 up or from −8 down.
Assay [17] can be described thus: probe aLefty2 binding to arrayed compounds – biochemical, biotinylated probe, 635/667 nm fluorescence, primary screen (AID 1094).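 Also: score merges spot fluorescence near 667 nm with spot signal-to-noise ratio.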 Conditions: small-molecule microarray, higher = more signal.
Assay [18] has as its system Noggin (protein binding on small-molecule microarray). In words: small molecules binding Noggin protein – biochemical, 635/667 nm fluorescence, primary screen (AID 1095).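 Also: score merges 667 nm feature fluorescence with signal to noise over triplicate slides.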 To be noted: 635 nm fluorescence, higher = more signal.
The target in assay [19] is Neurogenic locus notch homolog protein 3 (Homo sapiens) (UniProt Q9UM47). Put plainly: small molecules binding NOTCH3 protein – biochemical, 635/667 nm fluorescence, primary screen (AID 1096). To be noted: small-molecule microarray, 635 nm fluorescence, higher = more signal.
Neurogenic locus notch homolog protein 3 (Homo sapiens), sequence (Q9UM47 whole entry, looked up): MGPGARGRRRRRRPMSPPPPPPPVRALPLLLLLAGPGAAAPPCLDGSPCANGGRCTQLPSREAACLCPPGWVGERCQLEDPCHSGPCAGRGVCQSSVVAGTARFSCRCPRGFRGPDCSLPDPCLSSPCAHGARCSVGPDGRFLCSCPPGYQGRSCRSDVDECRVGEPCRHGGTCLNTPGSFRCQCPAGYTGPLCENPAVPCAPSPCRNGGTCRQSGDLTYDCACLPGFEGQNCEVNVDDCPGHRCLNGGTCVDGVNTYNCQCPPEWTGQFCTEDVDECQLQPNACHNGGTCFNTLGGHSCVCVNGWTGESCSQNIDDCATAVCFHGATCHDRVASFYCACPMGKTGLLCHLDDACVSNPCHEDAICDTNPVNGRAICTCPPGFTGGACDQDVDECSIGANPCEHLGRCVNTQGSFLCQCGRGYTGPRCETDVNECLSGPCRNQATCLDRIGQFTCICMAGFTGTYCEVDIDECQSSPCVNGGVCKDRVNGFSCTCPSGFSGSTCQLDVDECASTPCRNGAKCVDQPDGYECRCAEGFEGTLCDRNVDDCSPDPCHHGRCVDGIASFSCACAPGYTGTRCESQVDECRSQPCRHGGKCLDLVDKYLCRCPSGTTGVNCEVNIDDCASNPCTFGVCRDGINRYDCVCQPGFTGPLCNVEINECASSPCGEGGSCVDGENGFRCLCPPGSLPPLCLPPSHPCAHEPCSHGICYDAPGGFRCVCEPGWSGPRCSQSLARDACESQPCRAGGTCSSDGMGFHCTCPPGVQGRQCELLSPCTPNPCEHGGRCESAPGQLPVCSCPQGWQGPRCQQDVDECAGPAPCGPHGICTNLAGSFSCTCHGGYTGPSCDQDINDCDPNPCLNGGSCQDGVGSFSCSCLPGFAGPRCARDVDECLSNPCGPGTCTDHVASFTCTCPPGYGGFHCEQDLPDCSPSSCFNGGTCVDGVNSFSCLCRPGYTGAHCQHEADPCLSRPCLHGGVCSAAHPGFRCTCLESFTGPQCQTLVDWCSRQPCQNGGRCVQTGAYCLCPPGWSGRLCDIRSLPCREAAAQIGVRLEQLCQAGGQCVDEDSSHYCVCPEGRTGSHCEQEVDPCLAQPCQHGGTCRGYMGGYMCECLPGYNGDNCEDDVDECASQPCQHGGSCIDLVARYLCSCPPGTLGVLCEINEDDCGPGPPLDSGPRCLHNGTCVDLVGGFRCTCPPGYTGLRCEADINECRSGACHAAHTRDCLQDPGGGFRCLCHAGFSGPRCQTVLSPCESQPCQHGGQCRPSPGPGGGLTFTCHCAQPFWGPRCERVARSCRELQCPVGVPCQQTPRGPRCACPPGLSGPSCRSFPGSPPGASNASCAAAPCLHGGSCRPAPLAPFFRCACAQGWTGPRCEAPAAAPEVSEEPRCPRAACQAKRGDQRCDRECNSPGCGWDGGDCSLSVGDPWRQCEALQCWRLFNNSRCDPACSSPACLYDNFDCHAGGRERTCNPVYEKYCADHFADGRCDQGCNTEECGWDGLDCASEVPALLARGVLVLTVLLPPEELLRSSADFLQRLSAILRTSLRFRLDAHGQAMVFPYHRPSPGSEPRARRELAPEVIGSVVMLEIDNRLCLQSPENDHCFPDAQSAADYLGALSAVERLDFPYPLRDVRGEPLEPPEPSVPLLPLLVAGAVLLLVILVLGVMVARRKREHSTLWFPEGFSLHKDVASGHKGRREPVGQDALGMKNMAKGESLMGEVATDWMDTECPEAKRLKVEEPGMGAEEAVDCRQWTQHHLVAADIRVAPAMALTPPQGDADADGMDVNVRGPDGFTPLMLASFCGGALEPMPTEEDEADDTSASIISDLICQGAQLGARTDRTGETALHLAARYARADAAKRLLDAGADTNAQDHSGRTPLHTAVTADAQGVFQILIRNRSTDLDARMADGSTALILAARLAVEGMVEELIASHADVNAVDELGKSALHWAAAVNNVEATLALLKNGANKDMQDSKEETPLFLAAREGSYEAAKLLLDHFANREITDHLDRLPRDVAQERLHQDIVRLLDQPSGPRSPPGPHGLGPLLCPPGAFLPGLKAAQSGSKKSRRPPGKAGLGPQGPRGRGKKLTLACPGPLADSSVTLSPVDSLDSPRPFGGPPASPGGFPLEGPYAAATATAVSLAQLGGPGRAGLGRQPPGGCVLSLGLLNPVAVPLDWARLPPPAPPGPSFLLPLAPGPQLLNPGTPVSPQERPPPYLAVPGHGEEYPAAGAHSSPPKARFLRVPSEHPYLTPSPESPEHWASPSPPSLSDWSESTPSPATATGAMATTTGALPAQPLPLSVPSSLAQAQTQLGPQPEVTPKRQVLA
Assay [20] is described as follows: probe aEGFR binding to arrayed compounds – biochemical, biotinylated probe, 635/667 nm fluorescence, primary screen (AID 1097).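 Also: probe is a biotinylated anti-EGFR antibody binding compounds printed on slides; score combines fluorescence near 667 nm and signal to noise of each spot.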 To be noted: small-molecule microarray, higher = more signal.

The source made the active and inactive calls.

For `CC(C)=CCCC(C)=CCON=C1C[C@@H](O)[C@@H](O)[C@@H]2[C@@H]3C(=O)N([C@@H](C)c4ccccc4)C(=O)[C@@H]3CC[C@@H]12`, the composite z-score in [1] was -0.465; in assay [2], -0.0543; in [3] it was -0.0493; in assay [4], 0.374; in assay [5], 0.449; in [6] it was 0.137. The composite z-score was 0.661 in assay [7]; 0.11 in assay [9]; -0.249 in assay [10]; -0.744 in [11]; 0.676 in assay [15]; -0.166 in [17]. Moreover, the composite z-score in assay [18] is 0.331; in [19] it was 0.508; in assay [20], -0.111. Also, the z-score in [8] is -0.366 (inactive); in [12], -0.208 (inactive); in [13] it was 0.301 (inactive); in [14] it was -0.362 (inactive); in [16], 0.215 (inactive).

For `COc1ccc(COC(=O)NN=C2C[C@@H](O)[C@@H](O)[C@@H]3[C@@H]4C(=O)N(C(C)(C)C)C(=O)[C@@H]4CC[C@@H]23)cc1`, the composite z-score was -0.31 in assay [1]; 1.1 in assay [2]; -0.0243 in assay [3]; 0.568 in assay [4]; 1.14 in [5]; 0.173 in assay [6]. Also, the composite z-score is 0.644 in assay [7]; 0.413 in assay [9]; -0.204 in assay [10]; 1.16 in assay [11]; 0.515 in [15]; -0.005 in [17]. The composite z-score in assay [18] is 0.0364; in assay [19], 1.02; in [20] it was -0.03. Besides, the z-score in assay [8] is 1.24 (inactive); in [12], -1.26 (inactive); in assay [13] it was -0.573 (inactive); in assay [14], -0.731 (inactive); in [16], 1.09 (inactive).

Turning to `CC(=O)OC[C@H]1O[C@H](CC=NO[C@@H](C)c2cc(-c3c(C)cc(C)cc3C)no2)C=C[C@@H]1OC(C)=O`, the composite z-score in assay [1] is -0.357; in [2], -0.264; in assay [3] it was -0.1; in [4], 0.149; in assay [5], 0.0166; in assay [6], -0.291. Also, the composite z-score is -0.736 in assay [7]; -0.122 in assay [9]; -0.0994 in assay [10]; -0.0654 in [11]; -0.382 in [15]; -0.212 in assay [17]. For the same compound, the results for the composite z-score in assay [18], in assay [19] and in assay [20] were 0.342, 0.106 and -0.0662, respectively. The z-score in assay [8] was 1.03 (inactive); in assay [12], 0.208 (inactive); in assay [13] it was -0.0489 (inactive); in assay [14], 0.523 (inactive); in [16] it was -0.542 (inactive).

On to `CC(C)(C)N1C(=O)[C@H]2[C@H]3[C@H](O)[C@H](O)CC(=NNC(=O)OCc4ccccc4)[C@H]3CC[C@H]2C1=O`, for which the composite z-score in assay [1] is -0.642; in assay [2], 0.0714; in assay [3], -0.0684; in assay [4], 0.559; in assay [5], 0.389; in assay [6], 0.26. The composite z-score is 0.748 in assay [7]; -0.0777 in assay [9]; -0.169 in assay [10]; 1.3 in assay [11]; 1.39 in [15]; -0.191 in [17]. For the same compound, the composite z-score in [18] is 0.683; in assay [19] it was 0.4; in assay [20], -0.0051. For the same compound, the z-score was -0.0034 (inactive) in assay [8]; 0.272 (inactive) in [12]; -1.49 (inactive) in assay [13]; -0.391 (inactive) in assay [14]; 0.0955 (inactive) in assay [16].

With `CCOC(=O)CCN1C(=O)[C@H]2[C@H]3[C@H](O)[C@H](O)CC(=NO[C@@H]4O[C@H](CO)[C@@H](O)[C@H](O)[C@H]4O)[C@@H]3CC[C@H]2C1=O`, the composite z-score is -0.512 in assay [1]; 1.86 in assay [2]; -0.129 in [3]; 1.04 in assay [4]; 1.31 in assay [5]; 0.254 in [6]. Also, the composite z-score in [7] was 1.14; in assay [9], 0.675; in [10] it was -0.0296; in [11], 1.52; in assay [15], 0.7; in assay [17], -0.0598. The results for the composite z-score in assay [18], in assay [19] and in assay [20] were 0.381, 1.09 and 0.176, respectively. The z-score in [8] was -0.389 (inactive); in assay [12], -0.476 (inactive); in assay [13], -0.664 (inactive); in assay [14], -0.933 (inactive); in assay [16], 0.283 (inactive).

Turning to `C[C@@H]1CC[C@H]2C(=O)OC(CN3C(=O)c4ccccc4C3=O)CN2[C@H]1c1ccc(Br)cc1` (stereo not given in full), the composite z-score in [1] was -0.138; in assay [2] it was 1; in assay [3] it was -0.133; in [4], 0.0468; in assay [5], 0.315; in assay [6], 0.48. Further, the composite z-score in assay [7] is -0.429; in assay [9], 0.362; in [10] it was -0.132; in [11], 0.658; in assay [15], 1.38; in assay [17], -0.185. The composite z-score in assay [18] was -0.263; in assay [19], 0.361; in [20] it was -0.0703. Also, the z-score was 1.11 (inactive) in assay [8]; 0.341 (inactive) in assay [12]; 0.35 (inactive) in assay [13]; -0.338 (inactive) in assay [14]; 0.725 (inactive) in [16].

As for `C#CCCCON=C1[C@H]2CCn3c(=O)n([C@@H](CC)c4ccccc4)c(=O)n3[C@H]2[C@H](O)[C@@H]2O[C@H]12`, the composite z-score in assay [1] was -0.409; in assay [2], 0.152; in [3], 0.0047; in [4] it was 0.353; in [5], 0.148; in [6], 0.24. Besides, the composite z-score in assay [7] was 0.322; in [9], -0.0356; in assay [10], -0.261; in [11] it was -0.142; in [15] it was 0.883; in assay [17], -0.114. The composite z-score was 1.05 in [18], 0.226 in [19] and -0.042 in [20]. Besides, the z-score in assay [8] was 0.456 (inactive); in assay [12], -0.455 (inactive); in assay [13] it was -1.1 (inactive); in [14] it was -0.533 (inactive); in [16], -0.647 (inactive).

For the compound `CCc1cc2c(nc1CC)CCN(CCC(C)=NOC(C)CN1CCCCc3nc(C)c(C)cc31)C2` (stereo not given), the composite z-score was -0.154 in assay [1]; 1.24 in assay [2]; -0.073 in [3]; 0.541 in assay [4]; 1.11 in assay [5]; 0.946 in assay [6]. The composite z-score in assay [7] was 1.07; in assay [9], 0.544; in assay [10], -0.174; in assay [11], 1.49; in assay [15], 2.42; in [17], 0.0809. For the same compound, the results for the composite z-score in [18], in [19] and in [20] were 0.932, 1.08 and 0.142, respectively. Further, the z-score in [8] was 0.795 (inactive); in assay [12] it was -0.379 (inactive); in assay [13], -16.2 (active); in [14], -0.755 (inactive); in assay [16], 0.546 (inactive).

Consider `COC(=O)[C@@H]1CC[C@H](C)[C@@H](c2ccc(Br)cc2)N1C(=O)C(F)(F)F`, for which the composite z-score in [1] was -0.23; in assay [2], -0.214; in [3] it was -0.108; in assay [4], -0.148; in [5], -0.232; in assay [6] it was -0.493. The composite z-score in assay [7] was -0.677; in assay [9], -0.249; in [10], -0.412; in assay [11], -1.18; in [15], 1.25; in assay [17], -0.22. Also, the composite z-score was -0.281 in assay [18], -0.446 in assay [19] and -0.226 in assay [20]. The z-score in assay [8] is -0.589 (inactive); in assay [12], 0.61 (inactive); in assay [13] it was 0.186 (inactive); in [14], 2.16 (inactive); in assay [16], 0.11 (inactive).
